Counter-ions that a name gives are not always drawn.
Each compound was assayed on Staphylococcus aureus MW2 delta-mecA (mecA-) (assay: normalized GFP fluorescence (growth of mecA- strain) (fraction of control range); higher = more growth of mecA- strain). Settings: compound concentration: 150 uM; cefoxitin: subinhibitory; fluorescent label: GFP.
In short: (§1)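 Two pre-induced S. aureus MW2 strains, one with the gene labeled by DsRed and one lacking it labeled by GFP, were mixed 1:1 in LB with a subinhibitory antibiotic dose set daily. The mix went at 5 µL/well onto 150 μM compound (1.5% DMSO) in 1536-well plates, single replicate, and grew unshaken 20 h at 37 °C, 90% humidity. DsRed (540/590) and GFP (485/520) values were scaled per plate between single-strain control medians, and plates with high untreated ratios or rows with DsRed/GFP >10 were left out.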
In the case of `C[C@@H]1[C@H](O)[C@@H](C)/C=C/C=C/C=C/C=C/C=C/C=C/C=C/[C@H](O[C@@H]2O[C@H](C)[C@@H](O)[C@H](N)[C@@H]2O)C[C@@H]2O[C@](O)(C[C@@H](O)C[C@@H](O)[C@H](O)CC[C@@H](O)C[C@@H](O)CC(=O)O[C@H]1C)C[C@H](O)[C@H]2C(=O)O`, the “normalized GFP fluorescence” value is reported as 0.269.
With `C[C@@H]1O[C@@H](OC[C@H]2O[C@@H](Oc3c(-c4ccc(O)c(O)c4)oc4cc(O)cc(O)c4c3=O)[C@H](O)[C@@H](O)[C@@H]2O)[C@H](O)[C@H](O)[C@H]1O` [Rutin (Rutoside)] the “normalized GFP fluorescence” value was 0.394.
In the case of `Cc1ccc(C(=O)c2ccc(CC(=O)O)n2C)cc1`, the “normalized GFP fluorescence” value is reported as 0.421.
`Nc1ccc(C(=O)O)cc1` was tested, and the “normalized GFP fluorescence” value was 0.617.
`COc1ccc2c(c1)c(CC(=O)O)c(C)n2C(=O)c1ccc(Cl)cc1` was tested, and the “normalized GFP fluorescence” value was -0.013.
In the case of `CCC1(c2ccccc2)NC(=O)N(C)C1=O` (stereo unspecified), the “normalized GFP fluorescence” value is reported as 0.794.
`C[C@]12CCC3=C4CCC(=O)C=C4CC[C@H]3[C@@H]1CC[C@@]2(O)CC#N` [Dienogest] was tested, and the “normalized GFP fluorescence” value was 0.271.
With `Cn1cnc2c1c(=O)[nH]c(=O)n2C` the “normalized GFP fluorescence” value was 0.351.
For `COc1cc2ncnc(Nc3ccc(F)c(Cl)c3)c2cc1NC(=O)/C=C/CN1CCCCC1`, the “normalized GFP fluorescence” value was 0.102.
For `O=C1CCc2cc(OCCCCc3nnnn3C3CCCCC3)ccc2N1`, the “normalized GFP fluorescence” value was 0.533.
With `C[C@]12CC[C@@H]3c4ccc(O)cc4CC[C@H]3[C@@H]1CCC2=O` [Estrone] the “normalized GFP fluorescence” value was 0.136.
In the case of `CCN[C@@H]1C[C@H](N)[C@@H](O[C@H]2OC(CN)=CC[C@H]2N)[C@H](O)[C@H]1O[C@H]1OC[C@](C)(O)[C@H](NC)[C@H]1O`, the “normalized GFP fluorescence” value is reported as 0.695.
With `CCOC(=O)N1CCC(=C2c3ccc(Cl)cc3CCc3cccnc32)CC1` the “normalized GFP fluorescence” value was -0.02.
For `CC1(C)[C@@H](O)CC[C@]2(C)[C@H]3C(=O)C=C4[C@@H]5C[C@@](C)(C(=O)O)CC[C@]5(C)CC[C@@]4(C)[C@]3(C)CC[C@@H]12` [Enoxolone (Glycyrrhetin)], the “normalized GFP fluorescence” value was 0.0336.
In the case of `O=C(O)c1ccccc1C(=O)Nc1ccc(S(=O)(=O)Nc2nccs2)cc1`, the “normalized GFP fluorescence” value is reported as 0.538.
For `C[N+](C)(C)C[C@H](O)CC(=O)[O-]`, the “normalized GFP fluorescence” value was 0.791.
`C[C@](N)(Cc1ccc(O)c(O)c1)C(=O)O` was tested, and the “normalized GFP fluorescence” value was 0.258.
`COc1ccccc1N1CCN(CCCNc2cc(=O)n(C)c(=O)n2C)CC1` [Urapidil hydrochloride] was tested, and the “normalized GFP fluorescence” value was 0.413.
For `CCN(CC)C(=O)c1ccc(O)c(OC)c1`, the “normalized GFP fluorescence” value was 0.00273.
With `CC(C)OC(=O)C(C)(C)Oc1ccc(C(=O)c2ccc(Cl)cc2)cc1` the “normalized GFP fluorescence” value was 0.203.
With `CC1=C(/C=C/C(C)=C/C=C/C(C)=C/CO)C(C)(C)CCC1` the “normalized GFP fluorescence” value was 0.232.
`NS(=O)(=O)c1cc2c(cc1Cl)NC(C1CC3C=CC1C3)NS2(=O)=O` (stereo unspecified) was tested, and the “normalized GFP fluorescence” value was 0.463.

Each compound was assayed on Staphylococcus aureus MW2 (mecA+) (assay: normalized DsRed fluorescence (growth of mecA+ strain) (fraction of control range); higher = more growth of mecA+ strain). Settings: compound concentration: 150 uM; cefoxitin: subinhibitory; fluorescent label: DsRed.
In short: as §1
`CC(=O)OCC(CCn1cnc2cnc(N)nc21)COC(C)=O` was tested, and the “normalized DsRed fluorescence” value was 0.667.
For `C[C@H]1[C@H](OC(=O)CCC(=O)O)O[C@@H]2O[C@@]3(C)CC[C@H]4[C@H](C)CC[C@@H]1[C@@]24OO3`, the “normalized DsRed fluorescence” value was 0.712.
With `CCCCNC(=O)NS(=O)(=O)c1ccc(C)cc1` the “normalized DsRed fluorescence” value was 0.588.
For `C1CCC(C(CC2CCCCN2)C2CCCCC2)CC1` (stereo unspecified), the “normalized DsRed fluorescence” value was 0.0259.
`CCN(CC)CCCC(C)Nc1ccnc2cc(Cl)ccc12` (stereo unspecified) was tested, and the “normalized DsRed fluorescence” value was 0.443.
For `CNC(=C[N+](=O)[O-])NCCSCc1csc(CN(C)C)n1`, the “normalized DsRed fluorescence” value was 0.785.
`CC(=O)Oc1ccc(C(c2ccc(OC(C)=O)cc2)c2ccccn2)cc1` was tested, and the “normalized DsRed fluorescence” value was 0.669.
`CCOC(=O)C1=C(COCCN)NC(C)=C(C(=O)OC)C1c1ccccc1Cl` (stereo unspecified) was tested, and the “normalized DsRed fluorescence” value was 1.06.
`Cc1ccc([C@@H]2O[C@H](CO)[C@@H](O)[C@H](O)[C@H]2O)cc1Cc1ccc(-c2ccc(F)cc2)s1` [Canagliflozin] was tested, and the “normalized DsRed fluorescence” value was 0.755.
For `COC(=O)C1=C(C)NC(C)=C(C(=O)OC)C1c1ccccc1[N+](=O)[O-]`, the “normalized DsRed fluorescence” value was 0.832.
For `CCN(CC)CCNC(=O)c1ccc(N)cc1`, the “normalized DsRed fluorescence” value was 0.696.
In the case of `Cc1ccc(Nc2nccc(N(C)c3ccc4c(C)n(C)nc4c3)n2)cc1S(N)(=O)=O` [Pazopanib], the “normalized DsRed fluorescence” value is reported as 0.586.
For `CN(C)CCC(c1ccccc1)c1ccccn1` (stereo unspecified), the “normalized DsRed fluorescence” value was 0.799.
`CN1CCCN=C1/C=C/c1cccc(O)c1` was tested, and the “normalized DsRed fluorescence” value was 0.787.
In the case of `CC(C)(C)NC[C@H](O)COc1nsnc1N1CCOCC1`, the “normalized DsRed fluorescence” value is reported as 0.811.
For `CCCCCCNC(=O)n1cc(F)c(=O)[nH]c1=O` [Carmofur], the “normalized DsRed fluorescence” value was 0.452.
In the case of `CC[C@]1(O)C[C@@H]2CN(CCc3c([nH]c4ccccc34)[C@@](C(=O)OC)(c3cc4c(cc3OC)N(C)[C@H]3[C@@](O)(C(=O)OC)[C@H](OC(C)=O)[C@]5(CC)C=CCN6CC[C@]43[C@@H]65)C2)C1` [Vinblastine], the “normalized DsRed fluorescence” value is reported as 0.851.
With `C[C@@H]1[C@H](O)[C@@H](C)/C=C/C=C/C=C/C=C/C=C/C=C/C=C/[C@H](O[C@@H]2O[C@H](C)[C@@H](O)[C@H](N)[C@@H]2O)C[C@@H]2O[C@](O)(C[C@@H](O)C[C@@H](O)[C@H](O)CC[C@@H](O)C[C@@H](O)CC(=O)O[C@H]1C)C[C@H](O)[C@H]2C(=O)O` the “normalized DsRed fluorescence” value was 0.735.
With `C[C@@H]1O[C@@H](OC[C@H]2O[C@@H](Oc3c(-c4ccc(O)c(O)c4)oc4cc(O)cc(O)c4c3=O)[C@H](O)[C@@H](O)[C@@H]2O)[C@H](O)[C@H](O)[C@H]1O` [Rutin (Rutoside)] the “normalized DsRed fluorescence” value was 0.725.
For `Cc1ccc(C(=O)c2ccc(CC(=O)O)n2C)cc1`, the “normalized DsRed fluorescence” value was 0.279.
For `Nc1ccc(C(=O)O)cc1`, the “normalized DsRed fluorescence” value was 0.958.
For `COc1ccc2c(c1)c(CC(=O)O)c(C)n2C(=O)c1ccc(Cl)cc1`, the “normalized DsRed fluorescence” value was 0.261.
In the case of `CCC1(c2ccccc2)NC(=O)N(C)C1=O` (stereo unspecified), the “normalized DsRed fluorescence” value is reported as 0.963.
In the case of `C[C@]12CCC3=C4CCC(=O)C=C4CC[C@H]3[C@@H]1CC[C@@]2(O)CC#N` [Dienogest], the “normalized DsRed fluorescence” value is reported as 0.746.
For `Cn1cnc2c1c(=O)[nH]c(=O)n2C`, the “normalized DsRed fluorescence” value was 0.469.
In the case of `COc1cc2ncnc(Nc3ccc(F)c(Cl)c3)c2cc1NC(=O)/C=C/CN1CCCCC1`, the “normalized DsRed fluorescence” value is reported as 0.557.
In the case of `O=C1CCc2cc(OCCCCc3nnnn3C3CCCCC3)ccc2N1`, the “normalized DsRed fluorescence” value is reported as 0.561.
In the case of `C[C@]12CC[C@@H]3c4ccc(O)cc4CC[C@H]3[C@@H]1CCC2=O` [Estrone], the “normalized DsRed fluorescence” value is reported as 1.11.
In the case of `CCN[C@@H]1C[C@H](N)[C@@H](O[C@H]2OC(CN)=CC[C@H]2N)[C@H](O)[C@H]1O[C@H]1OC[C@](C)(O)[C@H](NC)[C@H]1O`, the “normalized DsRed fluorescence” value is reported as 0.952.
In the case of `CCOC(=O)N1CCC(=C2c3ccc(Cl)cc3CCc3cccnc32)CC1`, the “normalized DsRed fluorescence” value is reported as 0.807.
In the case of `CC1(C)[C@@H](O)CC[C@]2(C)[C@H]3C(=O)C=C4[C@@H]5C[C@@](C)(C(=O)O)CC[C@]5(C)CC[C@@]4(C)[C@]3(C)CC[C@@H]12` [Enoxolone (Glycyrrhetin)], the “normalized DsRed fluorescence” value is reported as 0.987.
With `O=C(O)c1ccccc1C(=O)Nc1ccc(S(=O)(=O)Nc2nccs2)cc1` the “normalized DsRed fluorescence” value was 0.763.
With `C[N+](C)(C)C[C@H](O)CC(=O)[O-]` the “normalized DsRed fluorescence” value was 0.508.
In the case of `C[C@](N)(Cc1ccc(O)c(O)c1)C(=O)O`, the “normalized DsRed fluorescence” value is reported as 0.703.
For `COc1ccccc1N1CCN(CCCNc2cc(=O)n(C)c(=O)n2C)CC1` [Urapidil hydrochloride], the “normalized DsRed fluorescence” value was 0.557.
For `CCN(CC)C(=O)c1ccc(O)c(OC)c1`, the “normalized DsRed fluorescence” value was 0.0959.
With `CC(C)OC(=O)C(C)(C)Oc1ccc(C(=O)c2ccc(Cl)cc2)cc1` the “normalized DsRed fluorescence” value was 0.698.
With `CC1=C(/C=C/C(C)=C/C=C/C(C)=C/CO)C(C)(C)CCC1` the “normalized DsRed fluorescence” value was 0.677.
`NS(=O)(=O)c1cc2c(cc1Cl)NC(C1CC3C=CC1C3)NS2(=O)=O` (stereo unspecified) was tested, and the “normalized DsRed fluorescence” value was 0.69.

— the supplement of paper PMC7695840
